Test [1] in a line: APR_HepG2_CellLoss_24hr: Apredica 24-hour HepG2 Assay for Cell Loss (AID 2282908).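 For AC50: fit in both directions so a hit may be cell loss or gain.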 The settings on record: high-content imaging. In a few lines: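 HepG2 cells exposed 24 hr to 0.39–200 uM compound in duplicate at 0.5% v/v final DMSO. Cells fixed in 3.7% formaldehyde and Hoechst 33342-stained. Cell number came from nuclear imaging at 20x. Bidirectional fit versus DMSO.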
Test [2] is described as follows: APR_HepG2_MitoticArrest_24hr: Apredica 24-hour HepG2 Assay for Mitotic Arrest (AID 2282910). To be noted: high-content imaging, actives raise or lower the signal. In a few lines:
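HepG2 human liver cells were exposed to compounds at 0.39–200 uM (10 concentrations, duplicate) in 0.5% v/v DMSO for 24 hr, then fixed and immunostained for phospho-histone H3 with Hoechst 33342. Mitotic arrest came from HCS fluorescent imaging, fitted bidirectionally against DMSO.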

Test [3] is described as follows: APR_HepG2_MitoMembPot_24hr: Apredica 24-hour HepG2 Assay for Mitochondrial Membrane Potential (AID 2282911). To be noted: imaging, actives raise or lower the signal. In outline:
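Human hepatoma HepG2 cultures received ten compound concentrations up to 200 uM for 24 hr. Membrane-potential dye signal, captured by automated fluorescence microscopy, was scored for gain or loss against DMSO controls.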

The nature of test [4]: APR_HepG2_CellLoss_72hr: Apredica 72-hour HepG2 Assay for Cell Loss (AID 2282915). To be noted: high-content imaging. In a few lines:
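HepG2 cells were exposed for 72 hr to compounds at 0.39–200 uM (ten concentrations, duplicate) in 0.5% v/v final DMSO. Nuclei were stained with Hoechst 33342 after 3.7% formaldehyde fixation, imaged at 20x, and counted; fits bidirectional versus DMSO.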

The nature of test [5]: APR_HepG2_P-H2AX_72hr: Apredica 72-hour HepG2 Assay for H2AX Phosphorylation (AID 2282916).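 Note: phospho-histone H2A.x immunostain intensity per cell marking DNA damage.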 To be noted: imaging, actives raise or lower the signal. In a few lines:
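HepG2 cells treated 72 h at 0.39–200 uM, 0.5% DMSO final, duplicates. Formaldehyde-fixed, Triton-permeabilised, immunostained for phospho-H2A.x with Hoechst; fluorescence imaged at 20x, bidirectional fit versus DMSO.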

Test [6] is described as follows: APR_HepG2_MitoMembPot_72hr: Apredica 72-hour HepG2 Assay for Mitochondrial Membrane Potential (AID 2282917). To be noted: imaging, actives raise or lower the signal. In outline:
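HepG2 cells exposed 72 h to compounds at 0.39–200 uM (0.5% v/v DMSO, duplicates); MitoTracker Red CMXRos 250 nM loaded 30 min before 3.7% formaldehyde fixation, imaged by HCS fluorescence. Bidirectional fit versus DMSO.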

Test [7] can be described thus: APR_HepG2_MitoticArrest_72hr: Apredica 72-hour HepG2 Assay for Mitotic Arrest (AID 2282918). To be noted: high-content imaging, actives raise or lower the signal. In outline: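 Mitotic arrest in HepG2 is scored from phospho-histone H3 staining after 72 hr dosing across 0.39–200 uM, with DMSO at 0.5% v/v. Nuclei are identified by Hoechst 33342 and fluorescence intensity is quantified per cell.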

Test [8] in a line: APR_HepG2_P-H2AX_24hr: Apredica 24-hour HepG2 Assay for H2AX Phosphorylation (AID 2282920). To be noted: high-content imaging, actives raise or lower the signal. In outline:
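Signal comes from a FITC-labeled secondary detecting phospho-histone H2A.x in fixed HepG2 cells, quantified by automated imaging at 20x. Dosing ran 24 hr across 0.39–200 uM with 0.5% v/v DMSO.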

Test [9] is described as follows: APR_HepG2_StressKinase_72hr: Apredica 72-hour HepG2 Assay for Stress Kinase (AID 2282921). The settings on record: HepG2 stress kinase (phospho-c-Jun) imaging, actives raise or lower the signal. In a few lines:
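HepG2 cells treated 72 hr with 0.39–200 uM compound, 0.5% v/v DMSO, duplicate wells. After formaldehyde fixation and Triton permeabilization, stained with anti-phospho-c-Jun (1:500) and Cy3 secondary, imaged at 20x. Fitted in both directions against DMSO.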

A short description of test [10]: APR_HepG2_StressKinase_24hr: Apredica 24-hour HepG2 Assay for Stress Kinase (AID 2282922). The settings on record: HepG2 stress kinase (phospho-c-Jun) imaging, actives raise or lower the signal. In a few lines:
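HepG2 cells exposed 24 hr to compound at 0.39–200 uM (10 concentrations, duplicate), 0.5% v/v DMSO final. Fixed in 3.7% formaldehyde, permeabilized with Triton X-100, immunolabeled for phospho-c-Jun with Hoechst 33342; HCS fluorescence imaging, bidirectional fit versus DMSO.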

A short description of test [11]: APR_HepG2_MitoMass_72hr: Apredica 72-hour HepG2 Assay for Mitochondrial Mass (AID 2282924).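 Note: MitoTracker Red CMXRos stain intensity per cell imaged as mitochondrial mass.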 The settings on record: high-content imaging, actives raise or lower the signal. In outline: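 HepG2 cells were exposed for 72 hr to compounds at 0.39–200 uM (ten concentrations, duplicate, 0.5% v/v DMSO final). Live cells were stained with 250 nM MitoTracker Red CMXRos for 30 min, then fixed in 3.7% formaldehyde and imaged by HCS fluorescence.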

Test [12] can be described thus: ATG_CRE_CIS: Attagene CIS-FACTORIAL HepG2 Assay for human cAMP Responsive Element (CRE) binding protein 3 (AID 2282926). The settings on record: HepG2 CRE cis-reporter, Attagene multiplexed mRNA; actives raise or lower the signal. In a few lines:
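We dosed HepG2 cells bearing multiple cis-promoter reporter units for 24 h and measured reporter mRNA by RT-PCR with capillary electrophoresis detection. Bidirectional concentration-response fitting used DMSO as negative control.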

The nature of test [13]: APR_HepG2_p53Act_24hr: Apredica 24-hour HepG2 Assay for p53 Activation (AID 2282913).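 Note: p53 protein immunofluorescence averaged per cell in HepG2 with Hoechst nuclei.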 The settings on record: high-content imaging, actives raise or lower the signal. In a few lines: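 Automated fluorescence imaging quantifies p53 immunostaining in HepG2 cells after a 24 hr exposure (0.39–200 uM, duplicate, 0.5% DMSO). Nuclei are located by Hoechst 33342 staining.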
Test [14] can be described thus: APR_HepG2_p53Act_72hr: Apredica 72-hour HepG2 Assay for p53 Activation (AID 2282923).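 Note: average cellular p53 protein immunofluorescence intensity in HepG2 cells.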 To be noted: high-content imaging, actives raise or lower the signal. In outline: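 HepG2 cells exposed 72 h to 0.39–200 uM in 0.5% DMSO, duplicates. Fixed, permeabilized cells immunostained for p53 (Cy5) with Hoechst; imaged at 20x, fluorescence analyzed bidirectionally against DMSO.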

Test [15] in a line: APR_HepG2_CellCycleArrest_24hr: Apredica 24-hour HepG2 Assay for Cell Cycle Arrest (AID 2282905).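 Note: cell cycle arrest scored as ratio of 2N to 4N nuclear DNA content.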 The settings on record: imaging, actives raise or lower the signal. In a few lines:
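Compounds at 0.39–200 uM (0.5% DMSO) for 24 h, then fixed and Hoechst 33342 stained. Cell-cycle analysis of nuclear DNA content by high-content imaging, fitted bidirectionally versus DMSO.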

A short description of test [16]: APR_HepG2_NuclearSize_24hr: Apredica 24-hour HepG2 Assay for Nuclear Size (AID 2282907). The settings on record: high-content imaging, actives raise or lower the signal. In a few lines: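 HepG2 cells exposed 24 h to compounds at 0.39–200 uM (0.5% DMSO), fixed, Hoechst 33342 stained and imaged at 20x; nuclear diameter measured by automated image analysis, fitted bidirectionally against DMSO controls.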

A short description of test [17]: APR_HepG2_MicrotubuleCSK_24hr: Apredica 24-hour HepG2 Assay for Microtubule CSK Stabilty (AID 2282909). The settings on record: HepG2 microtubule cytoskeleton imaging, actives raise or lower the signal. In a few lines: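 HepG2 cells were treated 24 hr with compound at 0.39–200 uM in duplicate (0.5% DMSO final), then fixed and permeabilized. Alpha-tubulin immunofluorescence was imaged by high-content microscopy, with bidirectional fitting against DMSO and taxol as positive control.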

Test [18] in a line: APR_HepG2_CellCycleArrest_72hr: Apredica 72-hour HepG2 Assay for Cell Cycle Arrest (AID 2282914). To be noted: high-content imaging, actives raise or lower the signal. In outline:
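Cell cycle arrest in HepG2 was scored from nuclear DNA content after 72 hr compound treatment (0.39–200 uM). Activity, either gain or loss, was fitted against the DMSO baseline.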

The nature of test [19]: APR_HepG2_MicrotubuleCSK_72hr: Apredica 72-hour HepG2 Assay for Microtubule CSK Stabilty (AID 2282919). The settings on record: HepG2 microtubule cytoskeleton, high-content imaging, actives raise or lower the signal. In outline: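 HepG2 human liver cells were dosed for 72 h at ten concentrations from 0.39 to 200 uM in duplicate (0.5% v/v DMSO final). Fixed, permeabilized cells were immunostained for alpha-tubulin (Cy5) with a Hoechst counterstain and imaged at 20x.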

A short description of test [20]: APR_HepG2_NuclearSize_72hr: Apredica 72-hour HepG2 Assay for Nuclear Size (AID 2282925). The settings on record: high-content imaging, actives raise or lower the signal. In outline:
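HepG2 cells were exposed to compounds at ten concentrations from 0.39 to 200 uM (duplicate, 0.5% DMSO final) for 72 hr. After fixation in 3.7% formaldehyde, nuclei were stained with Hoechst 33342 (2 ug/mL) and imaged at 20x.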

The results in this text go back to PubChem BioAssay (EPA / NIEHS).

The source made the active and inactive calls. Rule for the calls: active = hit-call score of the fitted dose curve at least 0.9, where 1 is the maximum; inactive = score below 0.9.

Regarding `CC(=O)Nc1ccc(O)cc1`, the result in [1], in test [2], in [3], in test [4], in test [5] and in test [6] was inactive. Besides, the result in test [7], in [8], in test [9], in test [10], in test [11] and in test [12] was inactive.

`c1cnc2c(c1)ccc1cccnc12`: in test [12], the call was inactive.

With `CCOC=C(C(=O)OCC)C(=O)OCC`, the result in [12] was inactive.

Turning to `FC(F)(F)C1(F)C(F)(F)C(F)(F)C(F)(F)C(F)(C(F)(F)F)C1(F)F` (stereo not drawn), in test [12], the result was inactive.

In general, AC50 refers to the concentration at which the activity in the assay is half-maximal. For `O=C(c1ccccc1)c1ccccc1`, the compound was classed as inactive in test [1], in test [2], in [3], in test [13], in [4] and in test [5]. Further, the result in test [6], in test [7], in test [8], in test [9], in test [10] and in test [11] was inactive. The call in test [12] was inactive. In addition, the AC50 in [14] was 0.304 µM (active).

On to `Cn1sccc1=O`, for which the AC50 in test [12] is 154 µM (active).

In the case of `CCCCCCCCCCCCOS(=O)(=O)O`, the call in test [15], in [16], in test [1], in [17], in test [2] and in [3] was inactive. Further, the compound was called inactive in [18], in test [4], in test [5], in test [6], in test [7] and in test [19]. Besides, the compound was called inactive in test [8], in test [9], in [10], in test [11] and in test [20].

With `Cc1ccc(C(=O)c2ccccc2)cc1`, the call in test [12] was inactive.

As to `CCCCCCCCCCCCOC(=O)c1cc(O)c(O)c(O)c1`, the result in test [12] was inactive.

Take `CCCCC(CC)C(=O)O` (stereo not drawn): the result in test [15], in [16], in test [1], in test [17], in test [2] and in [3] was inactive. In addition, the outcome in test [18], in test [4], in test [5], in [8], in [9] and in test [10] was inactive. The call in test [20] and in test [12] was inactive.

As to `Nc1cc(Cl)c(-c2cc(Cl)c(N)cc2Cl)cc1Cl`, the compound was called inactive in [12].

On to `O=C(CCCN1CCC(O)(c2ccc(Cl)cc2)CC1)c1ccc(F)cc1`, for which the AC50 in test [1] is 87.4 µM (active); in test [2], 34.5 µM (active); in [13], 98.3 µM (active); in test [4] it was 34.7 µM (active); in [5], 33 µM (active); in [6], 51.7 µM (active). For the same compound, the AC50 in test [7] is 19.8 µM (active); in test [8], 100 µM (active); in test [9], 42.5 µM (active); in test [10] it was 103 µM (active); in test [14] it was 37.3 µM (active); in [11], 30.8 µM (active). In test [12], the AC50 is 52.9 µM (active). For the same compound, in test [3], the compound was classed as inactive.
